# “And” between values parts separate entries of the source, which are not always exact repeats. Identical values can stand only once. Inconclusive results are not listed. A call without a number means that no potency is given here. More than one record can exist for a structure, and the calls need not agree. The source made the active and inactive calls. Unless noted, calls follow the shape of the dose curve; as a rule, active = well fitted curve in the direction sought with a large enough effect in the repeat runs; inconclusive = weak or mixed curves; inactive = no such curve, though single readings can be large; an effect the other way counts as inactive or inconclusive.
# What was measured:
# [1] = qHTS assay to identify small molecule antagonists of the glucocorticoid receptor (GR) signaling pathway - cell viability counter screen (AID 720693); also: nearly all actives have a fitted effect of over 55% in size; also: potency is read from the fitted curve at half-maximal effect
# [2] = qHTS assay for identifying genotoxic compounds that show differential cytotoxicity against isogenic chicken DT40 cell lines with known DNA damage response pathways - wild type cell line (AID 743012); also: nearly all actives have a fitted effect of over 60% in size; also: potency is read from the fitted curve at half-maximal effect
# In short: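 Luminescent ATP viability signal (CellTiter-Glo, 30 min RT) recorded after wild type DT40 cells were incubated with compounds for 40 h at 37 C/5% CO2.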
# [3] = qHTS assay for identifying genotoxic compounds that show differential cytotoxicity against isogenic chicken DT40 cell lines with known DNA damage response pathways - Rev3 mutant cell line (AID 743014); also: nearly all actives have a fitted effect of over 55% in size; also: potency is read from the fitted curve at half-maximal effect
# [4] = qHTS assay for identifying genotoxic compounds that show differential cytotoxicity against isogenic chicken DT40 cell lines with known DNA damage response pathways - Rad54/Ku70 mutant cell line (AID 743015); also: nearly all actives have a fitted effect of over 60% in size; also: potency is read from the fitted curve at half-maximal effect
# [5] = qHTS assay to identify small molecule antagonists of the androgen receptor (AR) signaling pathway - cell viability counter screen (AID 743033; also: nearly all actives have a fitted effect of over 45% in size; also: potency is read from the fitted curve at half-maximal effect)
# [6] = molecular target: Androgen receptor (Homo sapiens) (UniProt P10275); assay: qHTS assay to identify small molecule antagonists of the androgen receptor (AR) signaling pathway (AID 743035; active = well fitted inhibition curve with a large enough effect in the signal ratio in the repeat runs, not every such curve was filed as active; the % refers to the signal ratio)
# In short: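 Quantitative HTS of the Tox21 10K library used HEK293 AR-UAS-bla cells stimulated with R1881 alongside compound for 16 h at 37C, followed by beta-lactamase FRET detection (LiveBLAzer B/G, 2 h, RT).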
# [7] = molecular target: Androgen receptor (Homo sapiens) (UniProt P10275); assay: qHTS assay to identify small molecule agonists of the androgen receptor (AR) signaling pathway (AID 743036; active = well fitted activation curve with a large enough effect in the signal ratio in the repeat runs, with a control signal flat, not every such curve was filed as active; the % refers to the signal ratio)
# In short: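 Activation was read as beta-lactamase FRET signal from LiveBLAzer B/G substrate, added for 2 h at room temperature. Before that, GeneBLAzer AR-UAS-bla GripTite (HEK293) cells had 16 h compound exposure at 37C.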
# [8] = molecular target: Androgen receptor (Homo sapiens) (UniProt P10275); assay: qHTS assay to identify small molecule agonists of the androgen receptor (AR) signaling pathway using the MDA cell line (AID 743040; also: nearly all actives have a fitted effect of over 20% in size)
# In short: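 Luciferase read-out, ONE-Glo, 30 min RT. Cells: MDA-kb2 AR-luc, MMTV promoter with AR and GR response elements. Compound exposure 16 h, 37C, 0% CO2, after 5 h pre-incubation. qHTS agonist mode.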
# [9] = qHTS assay to identify small molecule antagonists of the androgen receptor (AR) signaling pathway using the MDA cell line - cell viability counter screen (AID 743041; also: nearly all actives have a fitted effect of over 45% in size; also: potency is read from the fitted curve at half-maximal effect)
# In short: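 Cytotoxicity counter screen: MDA-kb2 AR-luc cells, compound + R1881, 16 h, 37C, 0% CO2; CellTiter-Fluor added at 15.5 h, fluorescence read after 30 min.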
# [10] = molecular target: Androgen receptor (Homo sapiens) (UniProt P10275); assay: qHTS assay to identify small molecule antagonists of the androgen receptor (AR) signaling pathway using the MDA cell line (AID 743042; also: nearly all actives have a fitted effect of over 55% in size)
# In short: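 MDA-kb2 breast carcinoma cells carrying MMTV-luciferase (AR/GR responsive) were co-treated with compounds and the agonist R1881 for 16 h at 37C. Inhibition read as ONE-Glo luminescence; CellTiter-Fluor fluorescence measured in parallel for cytotoxicity.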
# Androgen receptor (Homo sapiens), sequence (P10275 whole entry, looked up): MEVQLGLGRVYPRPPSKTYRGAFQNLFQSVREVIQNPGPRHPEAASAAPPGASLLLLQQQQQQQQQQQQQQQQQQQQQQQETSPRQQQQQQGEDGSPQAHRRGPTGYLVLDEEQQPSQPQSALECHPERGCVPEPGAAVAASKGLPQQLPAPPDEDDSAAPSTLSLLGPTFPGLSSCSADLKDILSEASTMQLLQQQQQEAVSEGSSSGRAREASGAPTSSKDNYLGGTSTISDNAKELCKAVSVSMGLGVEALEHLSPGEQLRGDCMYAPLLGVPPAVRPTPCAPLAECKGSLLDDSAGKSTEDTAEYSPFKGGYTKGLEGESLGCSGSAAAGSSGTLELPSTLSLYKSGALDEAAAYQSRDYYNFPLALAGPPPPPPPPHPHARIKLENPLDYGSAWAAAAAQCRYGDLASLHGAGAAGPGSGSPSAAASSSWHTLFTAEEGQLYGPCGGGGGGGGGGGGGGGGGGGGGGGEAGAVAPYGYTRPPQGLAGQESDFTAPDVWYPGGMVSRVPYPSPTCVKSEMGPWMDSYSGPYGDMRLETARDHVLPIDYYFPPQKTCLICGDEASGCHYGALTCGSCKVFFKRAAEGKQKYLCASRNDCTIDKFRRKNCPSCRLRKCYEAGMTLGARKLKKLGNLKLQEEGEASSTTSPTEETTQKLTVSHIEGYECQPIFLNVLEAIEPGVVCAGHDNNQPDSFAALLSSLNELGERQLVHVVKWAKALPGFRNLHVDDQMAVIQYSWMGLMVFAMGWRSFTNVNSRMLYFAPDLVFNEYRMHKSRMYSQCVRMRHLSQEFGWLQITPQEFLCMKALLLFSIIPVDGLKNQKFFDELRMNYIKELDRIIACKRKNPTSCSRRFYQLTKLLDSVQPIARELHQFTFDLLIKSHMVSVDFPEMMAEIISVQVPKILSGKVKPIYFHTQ
SMILES,Potency [1],Potency [2],Potency [3],Potency [4],Potency [5],Potency [6],Potency [7],Potency [8],Potency [9],Potency [10]
CN[C@@H]1[C@@H](O[C@H]2O[C@H](CO)[C@@H](N)[C@H](O)[C@H]2O)O[C@H]2C[C@@H](N)[C@@H](O[C@H]3[C@H](O)[C@@H](O)[C@H](N)C[C@@H]3N)O[C@@H]2[C@@H]1O,inactive,inactive,inactive,inactive,inactive,inactive,inactive,inactive,inactive,inactive
CC(=O)OCC1=C(C(=O)O)N2C(=O)[C@@H](NC(=O)Cc3ccccc3)[C@H]2SC1,inactive,inactive,inactive,inactive,inactive,inactive,inactive,inactive,inactive,inactive
CCCC(CCC)C(=O)OC1C[C@H]2CC[C@@H](C1)[N+]2(C)C (stereo partly drawn),inactive,inactive,inactive and 13.3 µM (active),inactive,inactive,–,–,–,inactive,–
CNC(=O)OCc1cccc(COC(=O)NC)n1,inactive,inactive,inactive,inactive,inactive,–,–,–,inactive,–
C/C(=C(/CCO)SSCC1CCCO1)N(C=O)Cc1cnc(C)nc1N (stereo not drawn),inactive,23.7 µM (active) and 11.9 µM (active),23.7 µM (active),26.6 µM (active),inactive,–,–,–,inactive,–
FC(F)(F)COCC(F)(F)F,inactive,inactive,inactive,inactive,inactive,–,–,–,inactive,–
CC1CCCC(C)N1NC(=O)c1ccc(Cl)c(S(N)(=O)=O)c1 (stereo not drawn),inactive,inactive,inactive,inactive,inactive,–,–,–,inactive,–
NC(N)=NCCCCN=C(N)N,inactive,inactive,inactive,inactive,inactive,–,–,–,inactive,–
COC1=C(OC)C(=O)C(C/C=C(\C)CC/C=C(\C)CC/C=C(\C)CC/C=C(\C)CC/C=C(\C)CC/C=C(\C)CC/C=C(\C)CC/C=C(\C)CC/C=C(\C)CCC=C(C)C)=C(C)C1=O,inactive,inactive,inactive,inactive,inactive,–,–,–,inactive,–
CCN1\C(=C/C=C/C=C/c2sc3ccccc3[n+]2CC)Sc2ccccc21,23.9 µM (active) and 21.3 µM (active),133 nM (active) and 298 nM (active),237 nM (active) and 841 nM (active),168 nM (active) and 335 nM (active),2.68 µM (active) and 8.49 µM (active),–,–,–,1.68 µM (active) and 5.96 µM (active),–
O=C1c2ccccc2CN2C(=O)c3ccccc3CN12,inactive,inactive,inactive,inactive,inactive,–,–,–,inactive,–
CC(=O)Nc1ccc(OC(C)=O)cc1,inactive,inactive,inactive,inactive,inactive,–,–,–,inactive,–
CNCC(=O)N[C@@H](CCCN=C(N)N)C(=O)N[C@H](C(=O)N[C@@H](Cc1ccc(O)cc1)C(=O)N[C@H](C(=O)N[C@@H](Cc1cnc[nH]1)C(=O)N1CCC[C@H]1C(=O)N[C@@H](C)C(=O)O)C(C)C)C(C)C,inactive,inactive,inactive,inactive,inactive,–,–,–,inactive,–
O=C(Cn1cnnn1)N[C@@H]1C(=O)N2C(C(=O)O)=C(CSc3nncs3)CS[C@H]12,inactive,inactive,inactive,inactive,inactive,–,–,–,inactive,–
C(=C\c1ccncc1)/c1ccccc1,inactive,inactive and 26.6 µM (active),inactive and 26.6 µM (active),inactive and 26.6 µM (active),inactive,–,–,–,inactive,–
C[C@H](O)CN(C)C,inactive,inactive,inactive,inactive,inactive,–,–,–,inactive,–
O=C(O)c1cc2cc(Cc3cccnc3)ccc2o1,inactive,inactive,inactive,inactive,inactive,–,–,–,inactive,–
Cc1ncc(C[n+]2csc(CCOP(=O)(O)O)c2C)c(N)n1,inactive,inactive,inactive,inactive,inactive,–,–,–,inactive,–
C=N[C@@H](C(=O)N[C@@H]1C(=O)N2[C@@H]1SC(C)(C)[C@@H]2C(=O)O)c1ccccc1,inactive,inactive,inactive,inactive,inactive,–,–,–,inactive,–
CCCCCCCCCCCC[n+]1ccc2ccccc2c1,9.52 µM (active),168 nM (active),0.298 µM (active),0.266 µM (active),3.01 µM (active),–,–,–,5.96 µM (active),–

# — PubChem BioAssay (Tox21)
